MEP2 TOR yeast – modulators of TOR pathway MEP2-GFP in S. cerevisiae | S. cerevisiae MEP2-GFP strain, flow cytometry GFP, 3 h; 100% = DMSO control level | GFP response vs DMSO, % at 10 µM | 330,000 compounds, 0.51% hits | AID 2016;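 active means GFP response versus DMSO above a set limit, roughly screen mean plus 3 SD, cut at about 180% in these data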;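 further: median GFP fluorescence of the barcode-gated MEP2-GFP cells per well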
AGP1 TOR yeast – alters AGP1-GFP fluorescence in TOR pathway yeast screen; GFP response vs DMSO, % at 10 µM; 320,000 compounds, 0.02% hits; S. cerevisiae AGP1-GFP multiplex flow cytometry, 3 h; GFP as percent of DMSO wells; AID 2066;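 active means GFP response relative to DMSO above a set limit, near screen average plus 3 SD, cut at about 150% in these data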;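 further: median GFP channel fluorescence of the gated AGP1 strain per well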
DSG3 Ab inh – blocks pemphigus antibody binding to human desmoglein-3; binding (percent of control), % at 10 µM; 310,000 compounds, 0.48% hits; AID 588358; DSG3-coupled beads, scFv-anti-DSG3-GFP binding, flow cytometry; stronger effect = lower value;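 active means binding more than 3 SD below its plate's average and above zero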
CIT2-GFP yeast – yeast TOR pathway CIT2-GFP modulation; S. cerevisiae CIT2-GFP strain, flow cytometry, 3 h; 100 means same as DMSO wells; GFP response vs DMSO, % at 10 µM; 320,000 compounds, 0.065% hits; AID 2029;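 active means GFP response relative to DMSO above a set limit, near the screen mean plus 3 SD, cut at about 150% in these data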;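 further: ratio of well median GFP fluorescence to mean of DMSO wells on the plate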
RPL19A TOR yeast – modulators of TOR pathway RPL19A-GFP in S. cerevisiae; 330,000 compounds, 0.3% hits; AID 2025; percent response vs DMSO, % at 10 µM; S. cerevisiae RPL19A-GFP strain, flow cytometry, 3 h; stronger effect = lower value;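 active means percent response vs DMSO below 50%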;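 further: median channel GFP fluorescence of the barcoded RPL19A-GFP strain; lower means less RPL19A-GFP as with rapamycin TOR inhibition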
LAP4-GFP MLPCN – modulators of TOR pathway LAP4-GFP in S. cerevisiae; S. cerevisiae LAP4-GFP multiplex, flow cytometry GFP, 3 h; median GFP as percent of DMSO wells; AID 2023; 320,000 compounds, 0.34% hits; GFP response vs DMSO, % at 10 µM;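 active means GFP response vs DMSO above a set limit, about the screen mean plus 3 SD, cut at about 150% in these data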
LAP4-GFP pick2 – reconfirmed LAP4-GFP TOR pathway modulator in yeast. shares compounds with LAP4-GFP MLPCN. S. cerevisiae LAP4-GFP strain, flow cytometry GFP, 3 h. GFP response vs DMSO, % at 10 µM. 590 compounds, 20% hits;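 active means GFP signal as percent of the solvent control above about 150%, meaning raised reporter expression, limit read from the data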
MEP2 cherry2 – second confirmation of modulators of TOR reporter MEP2-GFP in yeast. GFP response vs DMSO, % at 10 µM. 590 compounds, 10% hits. shares compounds with LAP4-GFP MLPCN. S. cerevisiae MEP2-GFP strain, flow cytometry GFP, 3 h. AID 2622;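 active means GFP signal above 150% of the solvent control wells, that is a rise of more than half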;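 further: median channel GFP fluorescence of all gated yeast cells per well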
RPL19A GFP CP2 – reconfirmed modulator of RPL19A-GFP TOR reporter in yeast. shares compounds with LAP4-GFP MLPCN. S. cerevisiae RPL19A-GFP strain, flow cytometry GFP, 3 h; stronger effect = lower value; 100% means same as DMSO wells. 590 compounds, 3% hits. GFP response vs DMSO, % at 10 µM. AID 2623;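 active means under 65% GFP response relative to DMSO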;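 further: median GFP channel fluorescence per well over the all cells gate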
CIT2-GFP pick2 – yeast CIT2-GFP TOR reporter modulation, second cherry pick; shares compounds with LAP4-GFP MLPCN; GFP response vs DMSO, % at 10 µM; 590 compounds, 8% hits; S. cerevisiae CIT2-GFP strain, flow cytometry GFP, 3 h; DMSO control wells read 100%;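 active means GFP response vs DMSO above about 150%, limit read from the data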;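 further: median green fluorescence per well over all gated yeast cells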
AGP1 GFP CP2 – reconfirmed modulator of AGP1-GFP TOR reporter in yeast. shares compounds with LAP4-GFP MLPCN. S. cerevisiae AGP1-GFP strain, flow cytometry GFP, 3 h. percent response vs DMSO, % at 10 µM. 590 tested, under 10 active. AID 2643;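 active means over 150 percent of DMSO response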;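 further: median GFP channel fluorescence over all cells without mother daughter split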
Yeast autofluor – counter-screen for compound autofluorescence in yeast s288c cells; shares compounds with LAP4-GFP MLPCN; 610 tested, under 10 active; S. cerevisiae s288c, 520 nm autofluorescence, flow cytometry, 3 h; stronger effect = higher value; zero means same as solvent-only cells; fluorescence change (kMESF span) at 33 µM; AID 2757;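 active means fluorescence span over the dose series, or activity score, above about 33, limit read from the data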
s288c autofl DR – TOR screen hit shows autofluorescence in yeast s288c. shares compounds with LAP4-GFP MLPCN. S. cerevisiae s288c parental, compound autofluorescence, flow cytometry, 3 h. fluorescence change (span) at 33 µM. 110 tested, under 10 active. AID 488829;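 active means fluorescence change span, or the activity score built from it, above 25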
TORC1 bypass – compounds blocking wildtype yeast growth but not TORC1 bypass cells. shares compounds with LAP4-GFP MLPCN. S. cerevisiae BY4741 spot growth rating, 48-72 h; stronger effect = lower value. growth rating (0-3) at 30 µM. 120 tested, under 10 active. AID 504456;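 active means growth rating at most 1 for wild type yeast while the TORC1 bypass strain still grows fully, rated 3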
Hits are given with their value; . = inactive; ? = inconclusive; / = no result given. In the library only some 1.2% were active in any assay of this set; here they are far more common.

SMILES	MEP2 TOR yeast	AGP1 TOR yeast	DSG3 Ab inh	CIT2-GFP yeast	RPL19A TOR yeast	LAP4-GFP MLPCN	LAP4-GFP pick2	MEP2 cherry2	RPL19A GFP CP2	CIT2-GFP pick2	AGP1 GFP CP2	Yeast autofluor	others
CCOc1ccc(NC2=C(Cl)C(=O)N(Cc3ccccc3)C2=O)cc1	.	.	.	.	.	.	/	/	/	/	/	.
O=C(O)c1cccc(CN2C(=O)S/C(=C/c3cccc([N+](=O)[O-])c3)C2=O)c1	.	.	.	.	.	.	.	.	.	.	.	/
O=C(c1ccccc1Br)N1CCc2c([nH]c3ccccc23)C1	.	.	.	.	.	.	/	/	/	/	/	/
COC(=O)CCS(=O)(=O)c1nc(-c2ccccc2)cc(C(F)(F)F)n1	183	.	/	.	.	156	/	/	/	/	/	.	s288c autofl DR=.;TORC1 bypass=.
CCN(CC)c1ccc(NC(=O)CCN2C(=O)c3ccccc3S2(=O)=O)c(C)c1	.	.	.	.	.	.	/	/	/	/	/	/
CCc1c(C)nc2ncnn2c1N1CCCC(C(=O)Nc2cc(F)ccc2C)C1 (configuration not stated)	.	.	/	.	.	.	/	/	/	/	/	/
C/C(=N\NS(=O)(=O)c1ccc([N+](=O)[O-])cc1)c1ccc(NC(=O)c2ccco2)cc1	.	.	.	.	.	.	.	.	.	.	.	/
O=C(O)c1ccn2c(C(=O)c3ccccc3)c(-c3ccccc3)cc2c1	.	.	/	.	.	156.1	/	/	/	/	/	.
Cc1nnc(NC(=O)CCN2C(=O)C3CC=CCC3C2=O)s1 (configuration not stated)	/	/	.	/	/	/	/	/	/	/	/	/
COc1ccc(N2C(=O)C(Cl)=C(NCc3ccccc3)C2=O)cc1	.	.	.	.	.	.	/	/	/	/	/	.
CS(=O)(=O)N(CCc1ccccc1)CC(=O)N1CCCCCC1	/	/	.	/	/	/	/	/	/	/	/	/
CN1CCN(C(=O)/C(=C\c2cccs2)NC(=O)c2ccccc2)CC1	.	.	/	.	.	.	/	/	/	/	/	/
COc1ccc(C(CNC(=O)CNC(=O)c2ccc(F)cc2)N2CCCC2)cc1 (configuration not stated)	.	.	.	.	.	.	/	/	/	/	/	/
Cc1c(C)c2ccc(Oc3ccc([N+](=O)[O-])cc3C(F)(F)F)c(C)c2oc1=O	.	.	.	.	.	.	.	.	.	.	.	.
O=[N+]([O-])c1cc(CN2CCN(c3ccccc3)CC2)c(O)c2ncccc12	.	.	.	/	.	153	/	/	/	/	/	.
CN(c1ccccc1)c1nc(N)c([N+](=O)[O-])c(Nc2cccc(F)c2)n1	.	.	.	.	.	.	/	/	/	/	/	/
CCc1cc(C(=O)Nc2nc(-c3ccccn3)cs2)sc1C	.	.	/	.	.	208	156	.	.	.	.	.
CC1CC(C)CN(C(=O)CN2C(=O)NC3(CCCCCCC3)C2=O)C1 (configuration not stated)	.	.	/	.	.	.	/	/	/	/	/	/
O=C(Nc1nc(-c2ccccn2)cs1)C1COc2ccccc2O1 (configuration not stated)	.	.	.	.	.	162	.	.	.	.	.	.	s288c autofl DR=.;TORC1 bypass=.
O=C1ON=C(c2ccccc2)/C1=C/c1ccco1	.	.	.	.	.	169	/	/	/	/	/	.	s288c autofl DR=.;TORC1 bypass=.
CC(Oc1ccc(Br)cc1)C(=O)Nc1nc(-c2ccccn2)cs1 (configuration not stated)	.	.	/	.	.	168	/	/	/	/	/	.	s288c autofl DR=.;TORC1 bypass=.
Nc1nc(Nc2cccc(Cl)c2)nc(Nc2cccc(F)c2)c1[N+](=O)[O-]	/	/	/	/	/	/	/	/	/	/	/	/	s288c autofl DR=.;TORC1 bypass=.
Fc1ccc(Nc2nc(-c3cccnc3)cs2)cc1	.	.	.	.	.	.	.	.	.	.	.	/
COc1cccc(-c2ncc3ccccc3c2COC(=O)c2cccc(Br)c2)c1	.	.	/	.	.	159	.	.	.	.	.	/
CCNC(=O)NC(=O)CSc1ccc(S(=O)(=O)N(C)C2CCCCC2)cn1	.	.	.	.	.	.	/	/	/	/	/	/
SMILES	MEP2 TOR yeast	AGP1 TOR yeast	DSG3 Ab inh	CIT2-GFP yeast	RPL19A TOR yeast	LAP4-GFP MLPCN	LAP4-GFP pick2	MEP2 cherry2	RPL19A GFP CP2	CIT2-GFP pick2	AGP1 GFP CP2	Yeast autofluor	others
CCOC(=O)/C(=C\c1cn(C)c2ccccc12)[N+](=O)[O-]	.	.	.	.	.	207	/	/	/	/	/	.
Cc1nn2c(NCc3ccccn3)cc(C(C)C)nc2c1-c1ccccc1	.	.	.	.	.	.	/	/	/	/	/	/
COc1ccc(C(C)=O)cc1COC(=O)c1cnc(Cl)c(Cl)c1	.	.	.	.	.	.	.	.	.	.	.	/
Cc1c(N2C(=O)/C(=C/c3ccccc3)SC2=S)c(=O)n(-c2ccccc2)n1C	.	.	.	.	.	.	/	/	/	/	/	/
COCc1cc(=O)c2ccccc2o1	.	.	.	.	.	.	/	/	/	/	/	/
CCOC(=O)CS(=O)(=O)c1nc(-c2ccccc2)cc(C(F)(F)F)n1	.	.	?	.	.	180	/	/	/	/	/	.	s288c autofl DR=.;TORC1 bypass=.
COc1cc(C(=O)Nc2cccc(-c3nc4ncccc4o3)c2C)cc(OC)c1OC	.	.	.	.	.	.	/	/	/	/	/	/
CN(CC(=O)Nc1cccc(F)c1)C(=O)c1cccnc1Sc1ccccc1Cl	.	.	.	.	.	.	/	/	/	/	/	/
O=C(Nc1ccc(F)cc1)c1ccc2c(c1)S(=O)(=O)N=C1CCCCCN12	.	.	/	.	.	.	/	/	/	/	/	/
COc1ccc(NC2=C(Cl)C(=O)N(CCc3ccccc3)C2=O)c(OC)c1	.	.	.	.	.	.	/	/	/	/	/	.
CCCc1cc(NCc2ccccn2)n2nc(C)c(-c3ccccc3)c2n1	.	.	.	.	.	158	/	/	/	/	/	.

High-throughput results (PubChem BioAssay)
